Screens: PubChem BioAssay, National Center for Advancing Translational Sciences (NCATS)
TRPV1 agonist – agonists of human vanilloid receptor 1 (TRPV1); Q8NER1; TRPV1-expressing cells, Fluo-8 calcium influx, agonist mode; activation, % at 8.33 µM; 320,000 compounds, 0.19% hits; in the data active = activation above about 80%; inconclusive = between about 30% and that limit; note: 0% is about no effect
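TRPV1-expressing cells were cultured overnight at 35.5C and loaded with Fluo-8 calcium dye for 40 to 90 min at room temperature. After a 10 s baseline, compound was added and calcium influx was read kinetically for 3 min (ex 480/em 520 nm).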
Giardia kill – Giardia lamblia killing. Giardia lamblia trophozoite viability. activity change, % at 7.66 µM, hits read low. 340,000 compounds, 0.15% hits. AID 540267; in the data active = activity change below about -80%; inconclusive = between about -30% and that limit;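 note: parasites exposed to compound for two days anaerobically before the ATP read; % is set by controls: 0 for no effect and ±100 for the full control effect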
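Luminescent ATP signal served as the viability read-out, measured 15-30 min after adding ATP detection reagent to trophozoites that had been incubated with compounds for 48 hrs at 37 deg C anaerobically at 100 cells/well.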
FUS suppressor – FUS proteinopathy suppression in yeast; S. cerevisiae FUS-expressing, growth rescue, OD600, 24 h; Potency, µM (top dose mostly 76.6 µM), actives largely listed as activators; 390,000 compounds, 0.24% hits;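 note: potency is the fitted concentration of half-maximal effect; plate controls were DMSO vehicle for no effect and reference control for full effect; nearly all actives have a fitted effect of over 55% in size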
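Cultures pregrown in 2.5% raffinose medium are shifted to minimal medium containing 2% galactose to express toxic FUS. Compounds are tested at several concentrations. After 24hr at 30C, growth is quantified at 600 nm absorbance.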
ELG1 DNA repair – ELG1-dependent DNA repair inhibition | HEK293T ELG1-luciferase reporter, luminescence, 16 h; DNA damage induced by 5-fluorouridine | Potency, µM (highest dose often 46.1 µM), inactives show at the highest dose activity change, negative = inhibition, actives largely listed as inhibitors | 330,000 compounds, 2.3% hits | AID 504467; note: potency is the fitted concentration of half-maximal effect; % is set by controls: 0 for no effect and ±100 for the full control effect; nearly all actives have a fitted effect of over 55% in size
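Step one: seed 2,000 cells per well. Step two: pin-transfer compound or DMSO alongside 5-fluorouridine. Step three: incubate 16 hr, 37 °C, 5% CO2. Step four: add ONE-Glo, wait 30 min, read luminescence.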
TRPV1 potentiator – human TRPV1 potentiation; TRPV1-expressing cells, Fluo-8 calcium influx, capsaicin EC20 potentiation; potentiation, % at 8.33 µM; 320,000 compounds, 0.02% hits; Q8NER1; in the data active = potentiation above about 80%; inconclusive = between about 30% and that limit; note: 0% is about no effect
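Cells expressing TRPV1 were dye-loaded with Fluo-8 and read kinetically: 10 s baseline, 3 min after compound (agonist portion), then 2 min after EC20 capsaicin (allosteric enhancer portion). Calcium-bound dye fluorescence at 480/520 nm.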
* hit, by the source's call; i = inactive; ? = inconclusive; . = no result shown. Sampled rows, rich in hits. Any-hit rate of the full collection: about 2.3%. Unless noted, calls come from the whole dose curve; as a rule, active = well fitted curve in the direction sought with a large enough effect; inconclusive = small, poorly fitted or top-dose-only effect, or another doubt; inactive = no such curve, though single readings can be large; an effect the other way counts as inactive or inconclusive.

SMILES	TRPV1 agonist	Giardia kill	FUS suppressor	ELG1 DNA repair	TRPV1 potentiator
CN1CCN(Cc2nc3ccccc3c(=O)n2Cc2nc(-c3ccccc3F)cs2)CC1	2.4	-3.7	.	16.4µM*	0.7
CN1CCN(Cc2nc3ccccc3c(=O)n2Cc2nc(-c3ccc4ccccc4c3)cs2)CC1	1.3	1.6	i	13µM*	7.2
O=c1[nH]c2cc3c(cc2cc1CN(Cc1cccnc1)Cc1nnnn1Cc1ccco1)OCCO3	-0.1	-7.1	?	23.1µM*	4.2
O=c1[nH]c2ccccc2c(O)c1O	2.6	9.0	i	3.26µM*	-8.3
COc1ccc(NC(=O)c2c(NCc3ccc(OC)c(OC)c3OC)sc3c2CCC3)c(OC)c1	.	.	i	.	.
Cc1ccc(OCc2nnc(SCC(=O)O)n2-c2ccccc2)cc1	.	-18.8	i	.	.
CCc1c(C)c(C#N)c2[nH]c3ccccc3n2c1=S	2.7	-6.6	i	?	-11.2
Cc1ccc2cccc(OCC(=O)Nc3cccc(S(=O)(=O)N4CCCC4)c3)c2n1	5.5	10.8	.	18.3µM*	-4.1
CN(CC(=O)Nc1ccc(Cl)c(C(F)(F)F)c1)C(=O)c1ccc(N2CCOCC2)c([N+](=O)[O-])c1	2.7	39.7	31.6µM*	?	7.1
COc1ccccc1N1CCN(c2ncc(C(=O)N3CCN(c4cccc(Cl)c4)CC3)c3ccccc23)CC1	0.3	4.5	i	5.17µM*	14.0
Cc1ccc(-c2nnc(N3CCCCC3)c3ccccc23)cc1	?	-3.4	i	-29.6%	-15.2
CCc1ccc(C(=O)c2cn(CC(=O)Nc3ccc4c(c3)OCO4)c3ccc(OC)cc3c2=O)cc1	.	.	i	.	.
Cc1ccc(C)c(N2CCN(C(=O)CCC(=O)N3CCOc4ccc(Cl)cc43)CC2)c1	-4.4	8.1	25.1µM*	-18.1%	-37.3
N=c1c2c(n(Cc3ccc([N+](=O)[O-])cc3)c3c1CCC3)CCCC2	1.5	23.5	i	8.2µM*	2.1
O=C(CCc1nnc2n(Cc3ccccc3Cl)c(=O)c3ccccc3n12)Nc1ccc(F)c(F)c1	.	.	i	.	.
Cc1cc(C)c(NC(=O)Cn2c(=O)n(CC3CCCO3)c(=O)c3ccccc32)c(C)c1 (stereo not drawn)	.	.	i	.	.
COc1ccc(OC2CCN(S(=O)(=O)c3ccc(C(C)=O)cc3)CC2)cc1	-2.1	-11.5	i	20.6µM*	-8.0
COc1ccc(N2CCN(Cc3nc4c(c(=O)[nH]c(=O)n4C)n3CCCc3ccccc3)CC2)cc1	1.2	20.7	i	8.91µM*	8.8
CCc1cccc2c(C(=O)COC(=O)/C=C/c3ccc(O)c(OC)c3)c[nH]c12	1.6	8.0	.	20.6µM*	?
Cc1c(CCC(=O)O)c(=O)n2c([nH]c3ccccc32)c1C#N	3.0	-1.8	i	0.3%	-0.8
COc1ccc2[nH]c3c(c2c1)CCN[C@]31C(=O)Nc2ccccc21	.	.	i	.	.
Cc1cccc2sc(N3CCN(C(=O)c4ccco4)CC3)nc12	.	.	i	.	.
O=C(CSc1nc2ccsc2c(=O)n1Cc1ccccc1Cl)NCc1ccc(F)cc1	.	.	i	.	.
COc1ccc(OC)c(CCNC(=O)c2ccc3c(=O)[nH]c4c(C(=O)NC(C)C)sc(=S)n4c3c2)c1	-2.7	1.4	i	10.3µM*	-1.2
COc1cccc(OC)c1C(=O)Nc1ccc(C)cc1C(=O)c1ccccc1	21.1	3.2	i	16.4µM*	-6.9
SMILES	TRPV1 agonist	Giardia kill	FUS suppressor	ELG1 DNA repair	TRPV1 potentiator
Cc1ccccc1NS(=O)(=O)c1ccc(Br)s1	.	.	i	.	.
O=C(CSc1nc2ccccc2nc1SCC(=O)N1CCCCC1)N1CCCCC1	-5.0	0.4	i	16.4µM*	0.9
CC(=O)OCCn1c2nc(=O)[nH]c(=O)c-2nc2cc(C)c(C)cc21	122.0*	-12.8	i	-15.7%	-20.6
CCCN1CCN(c2ncc3c(n2)CCN(Cc2ccc(OC)c(OC)c2OC)C3)CC1	.	.	i	.	.
COc1ccccc1CCNC(=O)CCc1c(C)c2cc3c(C)coc3cc2oc1=O	.	.	i	.	.
COc1ccc(-n2c(=O)c3c(c4cc(OC)ccc4n3C)n(CC(=O)N3CCCC3)c2=O)cc1	.	.	i	.	.
O=C(c1ccc(Br)s1)N(Cc1cccnc1)c1nc2ccc(F)cc2s1	.	.	i	.	.
